Measurements: PubChem BioAssay (EPA / NIEHS)
Some structures have more than one record in an assay (separate samples or runs), and their calls can disagree. Activity calls are given as the source filed them. The calls were made as follows: active = hit-call score of the fitted dose curve at least 0.9, where 1 is the maximum; inactive = score below 0.9.

What was measured:
[1] = CEETOX_H295R_DOC: CeeTox H295R High-throughput Steroidogenesis Assay for DOC (AID 2283439); settings: actives raise or lower the signal
Procedure, shortened: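 Readout: 11-deoxycorticosterone in culture medium by reverse-phase C18 HPLC with ESI+ tandem MS after MTBE extraction. Cells: H295R, forskolin-primed (10 uM, 48 h), chemical-treated 48 h; DMSO 0.1% final. Activity fitted bidirectionally versus DMSO.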

[2] = CEETOX_H295R_ESTRADIOL: CeeTox H295R High-throughput Steroidogenesis Assay for Estradiol (AID 2283440); settings: actives raise or lower the signal;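 also: estradiol secreted into medium quantified by LC-MS/MS after dansyl derivatisation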
Procedure, shortened: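 H295R, 48 h forskolin (10 uM) prestim → 48 h compound, 0.1% DMSO final. Estradiol in medium: MTBE extraction, dansyl chloride derivatization, LC-MS/MS. Fit bidirectional vs DMSO baseline; MTT viability in same wells.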

[3] = CEETOX_H295R_ESTRONE: CeeTox H295R High-throughput Steroidogenesis Assay for Estrone (AID 2283441); settings: actives raise or lower the signal;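 also: estrone secreted into medium measured by LC-MS/MS after dansyl derivatization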
Procedure, shortened: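 H295R cells prestimulated 48 h with 10 uM forskolin, then exposed 48 h to chemicals in 0.1% DMSO final; estrone in medium extracted with MTBE, dansyl-derivatized, quantified by HPLC-MS/MS; bidirectional fitting versus DMSO, viability by MTT.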

[4] = read-out: Tumor necrosis factor receptor superfamily member 6 (Homo sapiens) (UniProt P25445); assay: LTEA_HepaRG_FAS: Life Technologies and Expression Analysis (LTEA) Assay for Fas cell surface death receptor (FAS) using HepaRG (AID 2283447); settings: mRNA level, 48 h; actives raise or lower the signal
Procedure, shortened: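 FAS transcript level was measured by TaqMan qRT-PCR against three housekeeping genes after 48 h chemical exposure. Cells were HepaRG, 0.5% DMSO vehicle, with a top concentration of 100 uM and half-log dilutions over eight points, in duplicate.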

[5] = read-out: Cyclin Dependent Kinase Inhibitor 1A (CDKN1A), CDKN1A (gene 1026); assay: LTEA_HepaRG_CDKN1A: Life Technologies and Expression Analysis (LTEA) Assay for Cyclin Dependent Kinase Inhibitor 1A (CDKN1A) using HepaRG (AID 2283450); settings: mRNA level, 48 h; actives raise or lower the signal
Procedure, shortened: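 HepaRG, 48 h dosing, 8-pt half-log series from 100 uM top, 0.5% DMSO vehicle, duplicates. Readout: TaqMan qRT-PCR of CDKN1A transcript, housekeeping-normalized (ACTB, GAPDH, POLR2A). Up/down curve fit relative to DMSO.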

[6] = read-out: Cyclin D1 (CCND1), CCND1 (gene 595); assay: LTEA_HepaRG_CCND1: Life Technologies and Expression Analysis (LTEA) Assay for Cyclin D1 (CCND1) using HepaRG (AID 2283451); settings: mRNA level, 48 h; actives raise or lower the signal;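 as to AC50: differentiated human HepaRG liver cells in serum-free induction medium; TaqMan qRT-PCR transcript level normalised to ACTB GAPDH and POLR2A housekeeping genes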
Procedure, shortened: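 qRT-PCR (Fluidigm 96.96 array) read-out of transcript level, housekeeping-normalized (ACTB/GAPDH/POLR2A). HepaRG cells, 48 h chemical exposure, 8-point half-log series from 100 uM, 0.5% DMSO vehicle; gain or loss relative to DMSO baseline.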

[7] = read-out: catalase (CAT), CAT (gene 847); assay: LTEA_HepaRG_CAT: Life Technologies and Expression Analysis (LTEA) Assay for catalase (CAT) using HepaRG (AID 2283452); settings: mRNA level, 48 h; actives raise or lower the signal
Procedure, shortened: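 Expression of CAT was quantified by TaqMan qRT-PCR with ACTB/GAPDH/POLR2A normalization after 48 h chemical exposure of HepaRG. Eight-point half-log series, top 100 uM, in 0.5% DMSO; gain or loss fitted against vehicle.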

[8] = read-out: Cytochrome P450 (CYP1A1), CYP1A1 (gene 1543); assay: LTEA_HepaRG_CYP1A1: Life Technologies and Expression Analysis (LTEA) Assay for Cytochrome P450 (CYP1A1) using HepaRG (AID 2283454); settings: mRNA level, 48 h; actives raise or lower the signal
Procedure, shortened: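 qRT-PCR read-out: CYP1A1 transcript normalized to three housekeeping genes, fitted bidirectionally against 0.5% DMSO vehicle baseline. Human HepaRG cells, 48 h chemical exposure, 8-point half-log series topping at 100 uM.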

[9] = read-out: CFLAR gene, CFLAR (gene 8837); assay: LTEA_HepaRG_CFLAR: Life Technologies and Expression Analysis (LTEA) Assay for CFLAR gene using HepaRG (AID 2283455); settings: mRNA level, 48 h; actives raise or lower the signal
Procedure, shortened: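 HepaRG, 48 h exposure, 8-pt conc-response (100 uM top, half-log), 0.5% DMSO vehicle, duplicates. CFLAR expression by qRT-PCR; ACTB/GAPDH/POLR2A normalization; gain or loss fit vs DMSO baseline.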

[10] = read-out: Forkhead box O1 (FOXO1), FOXO1 (gene 2308); assay: LTEA_HepaRG_FOXO1: Life Technologies and Expression Analysis (LTEA) Assay for Forkhead box O1 (FOXO1) using HepaRG (AID 2283456); settings: mRNA level, 48 h; actives raise or lower the signal
Procedure, shortened: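 Readout is FOXO1 transcript level by multiplexed qRT-PCR against three housekeeping genes, curve-fitted in both directions relative to 0.5% DMSO vehicle. Human HepaRG cultures received chemicals for 48 h, up to 100 uM in half-log steps.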

[11] = read-out: growth arrest and DNA damage 45 (GADD45A), GADD45A (gene 1647); assay: LTEA_HepaRG_GADD45A: Life Technologies and Expression Analysis (LTEA) Assay for growth arrest and DNA damage 45 (GADD45A) using HepaRG (AID 2283458); settings: mRNA level, 48 h; actives raise or lower the signal
Procedure, shortened: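 Cells plated and cultured 48 h, switched to serum-free induction medium, then dosed for 48 h (100 uM top, half-log dilutions, 0.5% DMSO). RNA was isolated and transcript measured by Fluidigm qRT-PCR.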

[12] = read-out: Forkhead box O3 (FOXO3), FOXO3 (gene 2309); assay: LTEA_HepaRG_FOXO3: Life Technologies and Expression Analysis (LTEA) Assay for Forkhead box O3 (FOXO3) using HepaRG (AID 2283459); settings: mRNA level, 48 h; actives raise or lower the signal
Procedure, shortened: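 HepaRG, 48 h post-dose; 8 conc., half-log from 100 uM, 0.5% DMSO, duplicates; serum-free induction medium. Readout: FOXO3 mRNA, TaqMan qRT-PCR, housekeeping-normalized. Bidirectional curve fit vs DMSO baseline.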

[13] = read-out: ABC Transporter (ABCB1), ABCB1 (gene 5243); assay: LTEA_HepaRG_ABCB1: Life Technologies and Expression Analysis (LTEA) Assay for ABC Transporter (ABCB1) using HepaRG (AID 2283460); settings: mRNA level, 48 h; actives raise or lower the signal
Procedure, shortened: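 Expression of ABCB1 was quantified by qRT-PCR against three housekeeping genes after human HepaRG cultures received test chemicals for 48 hours. Concentrations spanned eight half-log steps topping at 100 uM in 0.5% DMSO; gain or loss of signal was fitted relative to vehicle.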

[14] = read-out: growth arrest and DNA damage 45 (GADD45B), GADD45B (gene 4616); assay: LTEA_HepaRG_GADD45B: Life Technologies and Expression Analysis (LTEA) Assay for growth arrest and DNA damage 45 (GADD45B) using HepaRG (AID 2283461); settings: mRNA level, 48 h; actives raise or lower the signal
Procedure, shortened: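 qRT-PCR read-out (Fluidigm TaqMan, housekeeping-normalized) of mRNA change in human HepaRG cells after 48 h chemical exposure; 8-point curve, top 100 uM, half-log steps, 0.5% DMSO vehicle; gain or loss fitted relative to DMSO baseline.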

[15] = read-out: ABC Transporter (ABCC3), ABCC3 (gene 8714); assay: LTEA_HepaRG_ABCC3: Life Technologies and Expression Analysis (LTEA) Assay for ABC Transporter (ABCC3) using HepaRG (AID 2283462); settings: mRNA level, 48 h; actives raise or lower the signal
Procedure, shortened: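 qRT-PCR read-out of ABCC3 transcript, normalized to three housekeeping genes (ACTB, GAPDH, POLR2A), after 48 h chemical exposure of human HepaRG cells. Eight half-log concentrations, highest 100 uM, in 0.5% DMSO; gain or loss fitted relative to DMSO baseline.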

[16] = read-out: Cyclin D2 (CCND2), CCND2 (gene 894); assay: LTEA_HepaRG_CCND2: Life Technologies and Expression Analysis (LTEA) Assay for Cyclin D2 (CCND2) using HepaRG (AID 2283449); settings: mRNA level, 48 h; actives raise or lower the signal
Procedure, shortened: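 Read-out is CCND2 mRNA level measured by qRT-PCR in human HepaRG liver cells and normalised to three housekeeping genes. Chemicals were applied for 48 h at up to 100 uM, with gain or loss fitted relative to 0.5% DMSO.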

[17] = CEETOX_H295R_TESTO: CeeTox H295R High-throughput Steroidogenesis Assay for Testosterone (TESTO) (AID 2283457); settings: actives raise or lower the signal
Procedure, shortened: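 Readout: testosterone quantified by HPLC-MS/MS (C18, ESI positive) after MTBE liquid-liquid extraction of culture medium. Cells were H295R, 48 h chemical exposure per OECD 456 with modifications. Gain or loss of signal fitted relative to DMSO.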

[18] = read-out: ABC Transporter (ABCB11), ABCB11 (gene 8647); assay: LTEA_HepaRG_ABCB11: Life Technologies and Expression Analysis (LTEA) Assay for ABC Transporter (ABCB11) using HepaRG (AID 2283463); settings: mRNA level, 48 h; actives raise or lower the signal
Procedure, shortened: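 ABCB11 transcript levels are read by Fluidigm TaqMan qRT-PCR after 48 h chemical treatment of human HepaRG cells. Concentrations span 100 uM downward in half-log steps with 0.5% DMSO; gain or loss is fitted against DMSO controls.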

[19] = read-out: Fatty acid synthase (Homo sapiens) (UniProt P49327); assay: LTEA_HepaRG_FASN: Life Technologies and Expression Analysis (LTEA) Assay for Fatty Acid Synthase (FASN) using HepaRG (AID 2283448); settings: mRNA level, 48 h; actives raise or lower the signal;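 as to AC50: differentiated human HepaRG liver cells in serum-free induction medium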
Procedure, shortened: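 FASN expression changes, up or down relative to 0.5% DMSO, were measured by qRT-PCR in human HepaRG cells after 48 h treatment with chemicals at eight concentrations (half-log steps from 100 uM).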

[20] = read-out: flavin-containing dimethylaniline monooxygenases 3 (FMO3), FMO3 (gene 2328); assay: LTEA_HepaRG_FMO3: Life Technologies and Expression Analysis (LTEA) Assay for flavin-containing dimethylaniline monooxygenases 3 (FMO3) using HepaRG (AID 2283453); settings: mRNA level, 48 h; actives raise or lower the signal
Procedure, shortened: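 Differentiated HepaRG cells in serum-free induction medium, exposed 48 h in duplicate to 8 half-log concentrations up to 100 uM in 0.5% DMSO. FMO3 mRNA by qRT-PCR, normalized to ACTB, GAPDH, POLR2A; bidirectional fit vs DMSO.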

Measured: AC50

Chain of Fatty acid synthase (Homo sapiens) (P49327 whole entry, looked up): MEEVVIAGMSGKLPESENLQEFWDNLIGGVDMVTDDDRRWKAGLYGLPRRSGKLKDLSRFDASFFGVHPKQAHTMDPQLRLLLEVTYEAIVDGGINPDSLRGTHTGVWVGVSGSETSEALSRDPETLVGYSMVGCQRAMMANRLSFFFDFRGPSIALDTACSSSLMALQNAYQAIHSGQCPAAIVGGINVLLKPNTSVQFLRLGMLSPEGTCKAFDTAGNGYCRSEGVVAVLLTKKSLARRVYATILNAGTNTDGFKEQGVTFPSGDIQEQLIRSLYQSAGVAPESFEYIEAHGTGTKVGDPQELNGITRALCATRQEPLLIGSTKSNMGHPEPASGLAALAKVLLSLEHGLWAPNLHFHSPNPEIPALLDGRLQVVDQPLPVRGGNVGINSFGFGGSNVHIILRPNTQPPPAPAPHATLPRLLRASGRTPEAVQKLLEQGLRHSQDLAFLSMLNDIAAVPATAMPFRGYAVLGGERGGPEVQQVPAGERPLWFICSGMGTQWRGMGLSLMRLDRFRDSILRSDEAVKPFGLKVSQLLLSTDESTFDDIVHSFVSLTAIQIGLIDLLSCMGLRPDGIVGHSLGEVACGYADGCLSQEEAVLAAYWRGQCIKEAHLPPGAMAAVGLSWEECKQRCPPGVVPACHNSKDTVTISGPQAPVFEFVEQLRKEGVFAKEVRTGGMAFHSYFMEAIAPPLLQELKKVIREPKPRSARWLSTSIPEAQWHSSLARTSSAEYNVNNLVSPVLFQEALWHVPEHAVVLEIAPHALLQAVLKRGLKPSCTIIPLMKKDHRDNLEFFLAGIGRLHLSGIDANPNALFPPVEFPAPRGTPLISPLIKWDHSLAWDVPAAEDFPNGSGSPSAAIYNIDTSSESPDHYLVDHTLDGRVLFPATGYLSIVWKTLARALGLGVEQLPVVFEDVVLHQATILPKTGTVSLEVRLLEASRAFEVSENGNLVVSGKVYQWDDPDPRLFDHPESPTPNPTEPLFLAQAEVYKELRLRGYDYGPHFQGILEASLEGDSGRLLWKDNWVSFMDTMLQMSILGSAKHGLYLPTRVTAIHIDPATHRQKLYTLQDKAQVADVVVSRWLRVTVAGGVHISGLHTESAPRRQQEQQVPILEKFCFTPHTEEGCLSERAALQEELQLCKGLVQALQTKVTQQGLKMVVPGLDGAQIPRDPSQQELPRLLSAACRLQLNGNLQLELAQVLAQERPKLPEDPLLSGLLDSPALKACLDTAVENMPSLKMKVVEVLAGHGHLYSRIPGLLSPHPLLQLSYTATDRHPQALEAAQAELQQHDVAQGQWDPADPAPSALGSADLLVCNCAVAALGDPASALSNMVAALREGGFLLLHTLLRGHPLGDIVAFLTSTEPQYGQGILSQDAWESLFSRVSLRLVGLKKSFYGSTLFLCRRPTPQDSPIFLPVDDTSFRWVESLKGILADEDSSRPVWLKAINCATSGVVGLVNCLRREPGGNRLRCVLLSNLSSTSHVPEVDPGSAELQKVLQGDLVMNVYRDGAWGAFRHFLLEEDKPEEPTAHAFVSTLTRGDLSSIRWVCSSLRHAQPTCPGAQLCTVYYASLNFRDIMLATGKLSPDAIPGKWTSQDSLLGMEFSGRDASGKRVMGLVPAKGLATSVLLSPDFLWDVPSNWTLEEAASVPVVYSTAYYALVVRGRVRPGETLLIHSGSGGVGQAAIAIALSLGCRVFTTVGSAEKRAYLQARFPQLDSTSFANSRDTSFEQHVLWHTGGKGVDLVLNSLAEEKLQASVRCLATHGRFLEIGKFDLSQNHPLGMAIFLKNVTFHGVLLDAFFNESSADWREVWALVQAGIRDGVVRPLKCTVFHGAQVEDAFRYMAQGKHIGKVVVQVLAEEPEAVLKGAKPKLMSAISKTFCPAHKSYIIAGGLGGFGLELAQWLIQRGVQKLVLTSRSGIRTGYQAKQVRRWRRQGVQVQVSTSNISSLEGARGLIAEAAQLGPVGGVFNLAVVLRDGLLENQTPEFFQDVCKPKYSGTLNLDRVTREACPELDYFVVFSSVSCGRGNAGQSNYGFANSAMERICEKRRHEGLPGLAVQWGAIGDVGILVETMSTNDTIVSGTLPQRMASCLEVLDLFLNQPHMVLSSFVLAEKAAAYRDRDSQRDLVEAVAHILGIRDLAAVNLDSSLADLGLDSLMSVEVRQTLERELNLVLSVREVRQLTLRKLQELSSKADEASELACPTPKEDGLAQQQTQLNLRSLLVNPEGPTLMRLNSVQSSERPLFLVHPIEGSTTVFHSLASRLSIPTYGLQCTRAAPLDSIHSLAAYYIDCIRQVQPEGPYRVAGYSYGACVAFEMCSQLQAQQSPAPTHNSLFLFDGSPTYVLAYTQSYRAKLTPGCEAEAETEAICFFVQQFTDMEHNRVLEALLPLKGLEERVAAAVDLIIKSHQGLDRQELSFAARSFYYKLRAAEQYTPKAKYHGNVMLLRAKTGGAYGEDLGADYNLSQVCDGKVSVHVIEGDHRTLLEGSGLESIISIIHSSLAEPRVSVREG

C#CCOC(=O)[C@@H](C)Oc1ccc(Oc2ncc(Cl)cc2F)cc1
active: [1] 6.87 µM | [8] 33 µM | [11] 12.4 µM
not listed: [16] | [17] | [18] | [19] | [20]
inactive: all other assays above

c1ccc2[nH]c(-c3cscn3)nc2c1
active: [8] 18.9 µM
not listed: [19] | [20]
inactive: all other assays above

CCCCCOC(=O)COc1cc(N2C(=O)C3=C(CCCC3)C2=O)c(F)cc1Cl
active: [8] 0.00329 µM
not listed: [17] | [18] | [19] | [20]
inactive: all other assays above

CC(C)(C)[C@@H](O)[C@@H](Cc1ccc(Cl)cc1)n1cncn1
active: [19] 50 µM | [8] 33.9 µM | [13] 8.74 µM
not listed: [2] | [3] | [14] | [17] | [18] | [20]
inactive: all other assays above

O=C(O)c1ccccc1
inactive: [4] | [19] | [16] | [5] | [6] | [7] | [20] | [8] | [9] | [10] | [11] | [12] | [13] | [14] | [15]
active: [8] 51.2 µM

Oc1ccc(C(c2ccc(O)cc2)C(Cl)(Cl)Cl)cc1
inactive: [4] | [16] | [5] | [8] | [9] | [13] | [15]
active: [1] 0.207 µM | [6] 89.2 µM | [7] 88.8 µM | [10] 93.2 µM | [11] 90.9 µM | [12] 82.9 µM | [14] 93.8 µM
